Several values for one entry are separate records, joined by “and”; a condition that tells them apart may be missing. Equal entries are not always repeated. Records with an inconclusive call do not appear. The source holds several records for some structures; these can differ, active in one and inactive in another. Activity calls are given as the source filed them. How the source made its calls, unless noted: active means hit-call score of the fitted dose curve at least 0.9, where 1 is the maximum; inconclusive means response in the unintended direction; inactive means score below 0.9.
Key:
[1] = target: Estrogen receptor beta (Homo sapiens) (UniProt Q92731); experiment: OT_ER_ERbERb_1440: Odyssey Thera (OT) 24-hour HEK293T Protein-Complementation Assay for Estrogen Receptor-beta/-beta Homodimer (AID 2283380);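 further: scored as signal increase over DMSO baseline for both agonists and antagonists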
Chain of Estrogen receptor beta (Homo sapiens) (Q92731 whole entry, looked up, the tested form may be a part): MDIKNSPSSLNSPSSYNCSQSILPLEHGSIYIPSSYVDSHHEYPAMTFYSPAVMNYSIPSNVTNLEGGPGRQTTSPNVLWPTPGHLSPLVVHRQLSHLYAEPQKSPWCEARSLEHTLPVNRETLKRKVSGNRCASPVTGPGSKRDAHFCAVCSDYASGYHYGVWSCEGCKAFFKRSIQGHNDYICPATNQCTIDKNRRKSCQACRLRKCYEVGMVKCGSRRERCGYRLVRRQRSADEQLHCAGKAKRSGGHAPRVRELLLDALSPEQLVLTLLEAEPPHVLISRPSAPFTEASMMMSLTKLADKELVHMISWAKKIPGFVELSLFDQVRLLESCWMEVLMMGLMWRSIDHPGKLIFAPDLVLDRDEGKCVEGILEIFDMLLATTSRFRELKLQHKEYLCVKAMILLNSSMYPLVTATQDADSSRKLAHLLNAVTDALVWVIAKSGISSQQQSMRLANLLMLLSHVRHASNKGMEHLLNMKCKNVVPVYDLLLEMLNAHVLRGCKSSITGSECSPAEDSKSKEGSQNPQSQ
In short: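 HEK293T cells stably expressing ER beta LBD (aa 310-547) homodimer fragment-complementation reporter, dosed 24 h. Cells formaldehyde-fixed, Draq5-stained; gain in nuclear (agonist) or nuclear plus cytoplasmic (antagonist) fluorescence versus DMSO read by laser scanning cytometry.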

[2] = target: Retinoic acid receptor RXR-alpha (Homo sapiens) (UniProt P19793); experiment: OT_NURR1_NURR1RXRa_0480: Odyssey Thera (OT) 8-hour HEK293T Protein Complementation Assay for Nurr1/retinoid X receptor (RXR) (AID 2283385)
Chain of Retinoic acid receptor RXR-alpha (Homo sapiens) (P19793 whole entry, looked up, the tested form may be a part): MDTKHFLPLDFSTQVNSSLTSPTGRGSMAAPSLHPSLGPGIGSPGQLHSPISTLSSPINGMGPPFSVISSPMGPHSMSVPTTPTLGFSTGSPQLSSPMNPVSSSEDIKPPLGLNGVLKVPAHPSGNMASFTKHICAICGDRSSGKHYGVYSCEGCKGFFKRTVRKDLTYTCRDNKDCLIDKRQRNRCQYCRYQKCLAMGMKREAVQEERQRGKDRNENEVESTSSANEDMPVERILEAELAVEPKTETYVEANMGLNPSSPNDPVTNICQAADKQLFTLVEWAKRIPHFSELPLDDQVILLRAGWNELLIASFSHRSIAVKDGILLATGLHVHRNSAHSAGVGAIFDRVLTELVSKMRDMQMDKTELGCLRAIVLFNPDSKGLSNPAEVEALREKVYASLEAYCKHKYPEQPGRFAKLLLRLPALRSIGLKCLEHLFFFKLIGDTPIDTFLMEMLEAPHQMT
In short: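 Interaction of Nurr1 with RXRα read as reconstituted reporter fluorescence in a HEK293T fragment-complementation system, 8 h post-treatment; increase over DMSO baseline analysed.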

[3] = target: Retinoic acid receptor RXR-alpha (Homo sapiens) (UniProt P19793); experiment: OT_NURR1_NURR1RXRa_1440: Odyssey Thera (OT) 24-hour HEK293T Protein Complementation Assay for Nurr1/retinoid X receptor (RXR) (AID 2283386)
In short: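 Gain in fluorescence, fitted relative to DMSO, reflects Nurr1–RXRα association in HEK293T cells after 24 h dosing. Bait and prey are each linked to a reporter-protein fragment that reassembles on interaction.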

[4] = target: Peroxisome proliferator-activated receptor gamma (Homo sapiens) (UniProt P37231); experiment: OT_PPARg_PPARgSRC1_0480: Odyssey Thera (OT) 8-hour Protein-Complementation Assay for Peroxisome Proliferator-activated Receptor Gamma / SRC-1 Co-activator (AID 2283387)
Chain of Peroxisome proliferator-activated receptor gamma (Homo sapiens) (P37231 whole entry, looked up, the tested form may be a part): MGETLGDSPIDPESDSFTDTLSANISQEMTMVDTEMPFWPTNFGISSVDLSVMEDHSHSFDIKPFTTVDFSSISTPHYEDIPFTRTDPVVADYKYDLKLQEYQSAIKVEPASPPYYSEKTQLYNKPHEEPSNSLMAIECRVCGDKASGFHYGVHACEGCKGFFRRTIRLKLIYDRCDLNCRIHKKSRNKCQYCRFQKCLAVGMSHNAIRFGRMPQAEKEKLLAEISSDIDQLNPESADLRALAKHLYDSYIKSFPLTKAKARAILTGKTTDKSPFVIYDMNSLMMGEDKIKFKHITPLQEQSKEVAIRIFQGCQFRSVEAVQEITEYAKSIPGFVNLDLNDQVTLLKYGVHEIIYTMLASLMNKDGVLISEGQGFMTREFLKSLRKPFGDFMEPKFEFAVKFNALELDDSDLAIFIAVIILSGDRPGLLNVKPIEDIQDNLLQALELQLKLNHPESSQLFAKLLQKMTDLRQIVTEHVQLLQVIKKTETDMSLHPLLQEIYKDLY
In short: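 Split-YFP (IFP1/IFP2) PPARg/SRC-1 reporter, HEK293T, 37 °C, 5% CO2; 8 h compound; formaldehyde fix + Draq5; high-content imaging, N/C ratio, ≥350 cells/image, positive direction vs DMSO.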

[5] = target: Peroxisome proliferator-activated receptor gamma (Homo sapiens) (UniProt P37231); experiment: OT_PPARg_PPARgSRC1_1440: Odyssey Thera (OT) 24-hour Protein-Complementation Assay for Peroxisome Proliferator-activated Receptor Gamma/ SRC-1 Co-activator (AID 2283388)
In short: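 HEK293T transiently transfected with PPARg/SRC-1 split-Venus YFP fusions 48 h before dosing, then treated 24 h at 37C. Fixed cells imaged; nuclear/cytoplasmic 488 nm fluorescence ratio, gain of signal versus DMSO.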

[6] = CEETOX_H295R_OHPREG: CeeTox H295R High-throughput Steroidogenesis Assay for OH-Pregnenolone (OHPREG) (AID 2283434; active means hit-call score of the fitted dose curve at least 0.9, where 1 is the maximum; inactive means score below 0.9); details: actives raise or lower the signal
In short: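 H295R, 10 uM forskolin pre-stim 48 h; test chemical 48 h, 0.1% DMSO final. MTBE extraction, reverse-phase C18 HPLC-ESI+ MS/MS of medium. Gain/loss vs DMSO; viability by MTT in same wells.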

[7] = CEETOX_H295R_OHPROG: CeeTox H295R High-throughput Steroidogenesis Assay for OH-Progesterone (OHPROG) (AID 2283435; active means hit-call score of the fitted dose curve at least 0.9, where 1 is the maximum; inactive means score below 0.9); details: actives raise or lower the signal
In short: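 Medium steroid levels read by LC-MS/MS after 48 h chemical treatment (0.1% DMSO) of human adrenal H295R cells that had been forskolin-primed (10 uM, 48 h). Gain or loss fitted against DMSO; MTT cytotoxicity checked per well.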

[8] = target: mouse Estrogen Receptor alpha (Era), Esr1 (gene 13982) (UniProt P19785); experiment: NVS_NR_mERa: NovaScreen (NVS) Nuclear Receptor Binding Assay for mouse Estrogen Receptor alpha (Era) (AID 2283378);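 further: hit means loss of bound radioligand signal relative to DMSO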
Chain of mouse Estrogen Receptor alpha (Era), Esr1 (gene 13982) (P19785 whole entry, looked up): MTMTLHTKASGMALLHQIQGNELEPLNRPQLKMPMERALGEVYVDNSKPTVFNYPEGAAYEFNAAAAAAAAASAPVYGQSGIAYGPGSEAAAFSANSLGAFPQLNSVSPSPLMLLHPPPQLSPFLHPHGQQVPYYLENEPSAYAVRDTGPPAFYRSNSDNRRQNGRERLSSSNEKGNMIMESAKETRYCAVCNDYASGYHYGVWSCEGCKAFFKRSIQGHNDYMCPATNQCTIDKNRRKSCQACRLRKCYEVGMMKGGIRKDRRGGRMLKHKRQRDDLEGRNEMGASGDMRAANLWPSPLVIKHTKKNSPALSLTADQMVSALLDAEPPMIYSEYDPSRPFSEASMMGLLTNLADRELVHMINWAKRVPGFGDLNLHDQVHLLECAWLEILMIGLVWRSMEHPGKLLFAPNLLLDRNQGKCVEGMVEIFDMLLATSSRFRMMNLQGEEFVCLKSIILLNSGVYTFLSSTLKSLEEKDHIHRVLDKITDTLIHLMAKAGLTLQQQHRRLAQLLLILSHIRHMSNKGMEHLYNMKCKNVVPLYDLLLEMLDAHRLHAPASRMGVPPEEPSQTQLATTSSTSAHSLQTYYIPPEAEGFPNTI
In short: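 Cell-free radioligand competitive displacement binding, read by filter-based scintillation counting 18 h after dosing. Primary screen run in duplicate at 25 uM, actives retested in concentration series; loss of signal versus DMSO.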

[9] = target: Estrogen receptor (Homo sapiens) (UniProt P03372); experiment: OT_ERa_GFPERaERE_0480: Odyssey Thera (OT) 8-hour HeLa Transcription Induction Assay for Estrogen Receptor (AID 2283381; active means hit-call score of the fitted dose curve at least 0.9, where 1 is the maximum; inactive means score below 0.9)
Chain of Estrogen receptor (Homo sapiens) (P03372 whole entry, looked up): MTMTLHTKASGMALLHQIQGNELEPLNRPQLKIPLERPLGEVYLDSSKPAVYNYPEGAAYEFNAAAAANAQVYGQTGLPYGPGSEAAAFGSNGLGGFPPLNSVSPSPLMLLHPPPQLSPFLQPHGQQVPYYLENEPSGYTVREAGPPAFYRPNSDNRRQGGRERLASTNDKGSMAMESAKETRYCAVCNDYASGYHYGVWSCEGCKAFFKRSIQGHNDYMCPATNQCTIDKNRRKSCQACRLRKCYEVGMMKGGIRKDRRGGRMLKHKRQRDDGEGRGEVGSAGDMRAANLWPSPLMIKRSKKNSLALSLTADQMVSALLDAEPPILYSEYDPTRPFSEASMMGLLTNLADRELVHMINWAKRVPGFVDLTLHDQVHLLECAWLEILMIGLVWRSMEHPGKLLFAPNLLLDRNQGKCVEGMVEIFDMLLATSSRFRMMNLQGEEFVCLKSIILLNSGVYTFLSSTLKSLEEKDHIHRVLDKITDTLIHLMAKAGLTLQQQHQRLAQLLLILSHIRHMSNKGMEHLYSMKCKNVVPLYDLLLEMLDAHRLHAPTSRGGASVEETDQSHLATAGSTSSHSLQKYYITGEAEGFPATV
In short: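 Fluorescence microscopy with high-content image analysis measures ERE-driven GFP induction in HeLa cells at 8 h post-dose. Increases fitted against DMSO baseline.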

[10] = target: Estrogen receptor (Homo sapiens) (UniProt P03372); experiment: OT_ERa_GFPERaERE_0120: Odyssey Thera (OT) 2-hour HeLa Transcription Induction Assay for Estrogen Receptor (AID 2283382)
In short: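 Fluorescence-microscopy images of the GFP-ERα/ERE reporter, scored by high-content image algorithms, give the readout. HeLa exposure lasted 2 h, and only signal increase over DMSO was fitted.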

[11] = target: Bile acid receptor (Homo sapiens) (UniProt Q96RI1); experiment: OT_FXR_FXRSRC1_0480: Odyssey Thera (OT) 8-hour HEK293T Protein-Complementation Assay for Farnesoid X receptor/SRC-1 Co-activator (AID 2283383)
Chain of Bile acid receptor (Homo sapiens) (Q96RI1 whole entry, looked up, the tested form may be a part): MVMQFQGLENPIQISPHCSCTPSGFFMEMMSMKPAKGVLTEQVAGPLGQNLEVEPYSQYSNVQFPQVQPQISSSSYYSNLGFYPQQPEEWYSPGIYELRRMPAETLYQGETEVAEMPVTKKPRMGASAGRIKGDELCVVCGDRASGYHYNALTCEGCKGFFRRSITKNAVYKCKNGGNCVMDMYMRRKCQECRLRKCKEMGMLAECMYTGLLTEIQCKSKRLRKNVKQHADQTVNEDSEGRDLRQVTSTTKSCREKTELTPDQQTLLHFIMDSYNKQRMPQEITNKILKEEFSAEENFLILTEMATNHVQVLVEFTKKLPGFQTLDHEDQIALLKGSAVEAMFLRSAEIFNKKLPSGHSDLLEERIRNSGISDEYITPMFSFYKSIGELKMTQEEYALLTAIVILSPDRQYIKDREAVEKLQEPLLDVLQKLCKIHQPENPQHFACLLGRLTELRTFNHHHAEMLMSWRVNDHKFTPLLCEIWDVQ
In short: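 Binding of FXR to coactivator SRC-1 was read as fluorescence from a reconstituted split reporter in HEK293T cells, 8 h after chemical addition. Only increases in signal versus DMSO were fit.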

[12] = target: Bile acid receptor (Homo sapiens) (UniProt Q96RI1); experiment: OT_FXR_FXRSRC1_1440: Odyssey Thera (OT) 24-hour HEK293T Protein-Complementation Assay for Farnesoid X receptor/SRC-1 Co-activator (AID 2283384)
In short: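 Protein-fragment complementation: FXR and SRC-1 fused to reporter fragments that reassemble on interaction, read by fluorescence intensity. Human HEK293T cells measured 24 h post-dose; positive-direction fit versus DMSO.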

Measured: AC50

C[C@]12CCC(=O)C[C@@H]1CC[C@@H]1[C@@H]2CC[C@]2(C)[C@@H](O)CC[C@@H]12
inactive: [1] | [2] | [3] | [4] | [5] | [7]
active: [1] 6.06 µM and 8.11 µM and 7.61 µM | [3] 40300 nM | [6] 79.1 nM

CCC[CH2][Sn]([CH2]CCC)([CH2]CCC)[O]C(=O)c1ccccc1
inactive: [8] | [9] | [3] | [4]
active: [5] 33.1 nM

[O-][Cl+2]([O-])O
inactive: [1] | [9] | [10] | [11] | [12] | [4] | [5]

Cl/C=C/Cl
inactive: [8] | [9] | [10] | [2] | [3]

ClCC(Cl)CCl
inactive: [8] | [2] | [3]

Clc1ccc(C2(Cn3cncn3)CC(Br)CO2)c(Cl)c1 (stereo not drawn)
not listed: [6] | [7] | [8]
inactive: all other assays above

Cc1ccc2ccccc2c1C
inactive: [1] | [9] | [10] | [4] | [5]
